Rows were chosen to be rich in hits. Some 0.44% of all compounds tested hit in one or more screens of this group.
YopH PTP inh: inhibitors of Yersinia enterocolitica YopH tyrosine phosphatase; fluorescence Ex485/Em525; inhibition, % (concentration not given with the values); 140,000 compounds, 0.16% hits; AID 898; in the data active = inhibition above about 50%
RmlCD inh mix: RmlC/RmlD inhibition, mixture screen | RmlC/RmlD coupled enzyme inhibition, 384-well mixture HTS | inhibition, % at 5.5 µM | 110,000 compounds, 0.39% hits; in the data active = inhibition above about 30%, passing the limit was not always enough
RmlCD fluor art: shows fluorescent artifact in RmlC/RmlD assay, dose-response counter-screen; shares compounds with RmlCD inh mix; RmlC/RmlD assay fluorescence artifact counter-screen; calls only; 360 compounds, 96% hits; call rule not given here;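 note: compound alone with no enzyme and no substrates present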
Numbers stand for hits.

CCOC(=O)N1CCN(C(=O)C2CCN(Cc3cccc(OCc4ccccc4)c3)CC2)CC1 was read as YopH PTP inh inactive.
Brc1ccccc1Cn1c(-c2cscn2)nc2ccccc21 was read as YopH PTP inh inactive and RmlCD inh mix inactive.
O=C(Nc1nc2ccccc2s1)c1cc(-c2ccco2)nc2ccccc12 was read as YopH PTP inh inactive.
`COc1cccc(-c2cc(C(F)(F)F)n3nc(N)nc3n2)c1` gave YopH PTP inh inactive and RmlCD inh mix inactive.
O=C(CN(c1ccc(F)cc1)S(=O)(=O)c1ccccc1)NCCSC1CCCCC1 was read as YopH PTP inh inactive.
`N=c1c(C(=O)NC2CCCC2)cc2c(=O)n3ccccc3nc2n1C1CCCC1` gave YopH PTP inh inactive, RmlCD inh mix 85 and RmlCD fluor art active.
For CC12C(=O)N(Cc3ccco3)C(=O)C1C1c3ccccc3C2c2ccccc21 (centres undefined) the results were YopH PTP inh inactive and RmlCD inh mix inactive.
For CCCCNC(=O)c1cc2c(=O)n3cccc(C)c3nc2n(CCN2CCOCC2)c1=N the results were YopH PTP inh inactive.
Screening COc1cc2cc(CN(Cc3ccc4c(c3)OCO4)C(=O)c3ccco3)c(=O)[nH]c2cc1OC returned YopH PTP inh inactive, RmlCD inh mix 45.8 and RmlCD fluor art active.
N#CC(C#N)=c1ccc2c(c1)NC1(CCCCC1)N=2 was read as YopH PTP inh 92 and RmlCD inh mix inactive.
CC(C)CNC(=O)c1coc(=O)c(Br)c1 was read as YopH PTP inh inactive and RmlCD inh mix inactive.
Screening CNC(=O)NC(=O)C(C)OC(=O)c1oc2ccccc2c1CSc1ccc(Cl)cc1 (centres undefined) returned YopH PTP inh inactive.
`Cc1ccc(S(=O)(=O)NC(CC(C)C)C(=O)Oc2ccc3c4c(c(=O)oc3c2)CCC4)cc1` (centres undefined) gave YopH PTP inh inactive.
Screening [O-]/[N+](=C/c1ccc(F)cc1)c1ccccc1 returned YopH PTP inh 53 and RmlCD inh mix inactive.
Screening C=C1CCN([C@@H](C)C(=O)NCCCCCC)S(=O)(=O)c2ccccc21 returned RmlCD inh mix inactive.
Screening COc1ccccc1-c1coc2c(CN3CCN(CCO)CC3)c(O)ccc2c1=O returned YopH PTP inh inactive, RmlCD inh mix 40 and RmlCD fluor art active.
Screening COc1ccccc1Oc1c(C)oc2c(CN3CCN(C)CC3)c(O)ccc2c1=O returned YopH PTP inh inactive.
For COc1ccc(-c2cc(C(=O)O)c3c(C)nn(-c4ccccn4)c3n2)cc1 the results were YopH PTP inh inactive and RmlCD inh mix inactive.
For Cc1ccc(CN2CC(C(=O)Nc3ccc4c(C)cc(=O)oc4c3)CC2=O)cc1 (centres undefined) the results were YopH PTP inh inactive, RmlCD inh mix inactive and RmlCD fluor art active.
CCOCCCn1c(=N)c(C(=O)NCc2ccc3c(c2)OCO3)cc2c(=O)n3cccc(C)c3nc21 was read as YopH PTP inh inactive and RmlCD inh mix inactive.
For Cn1c(/C=N/c2nc3ccccc3[nH]2)nc2ccccc21 the results were YopH PTP inh inactive and RmlCD inh mix inactive.
Screening O=C1C2C3CCC(C3)C2C(=O)N1Cc1ccccc1 (centres undefined) returned YopH PTP inh inactive.
CCCn1c(=N)c(C(=O)NC2CCCC2)cc2c(=O)n3cccc(C)c3nc21 was read as YopH PTP inh inactive, RmlCD inh mix 43 and RmlCD fluor art active.
`N#Cc1nc(-c2cccs2)oc1NCCCN1CCOCC1` gave YopH PTP inh 51.2, RmlCD inh mix 66.7 and RmlCD fluor art active.
[O-]/[N+](=C\c1ccc(OC(F)F)cc1)c1ccccc1 was read as YopH PTP inh 55 and RmlCD inh mix inactive.
`Cc1ccc2nc3c(cc(C#N)c(=O)n3-c3nccs3)c(=O)n2c1` gave YopH PTP inh inactive, RmlCD inh mix 107 and RmlCD fluor art active.
`COCC(=O)N(C)c1nnc(-c2ccc([N+](=O)[O-])cc2)s1` gave YopH PTP inh inactive and RmlCD inh mix inactive.
Screening CC(=O)Oc1ccc2c(=O)c(-c3ccccc3)c(C)oc2c1 returned RmlCD inh mix 80 and RmlCD fluor art active.
`CN(C(=O)C1CCOC1)c1nnc(-c2ccccn2)s1` (centres undefined) gave YopH PTP inh inactive and RmlCD inh mix inactive.
`CN(C)C(=O)COC(=O)c1cc(Cl)cc(Cl)c1N` gave YopH PTP inh inactive, RmlCD inh mix 35.9 and RmlCD fluor art active.
Screening CCOC(=O)N1CCN(C(=O)c2ccc3nc4ccsc4c(=O)n3c2)CC1 returned YopH PTP inh inactive.
`CC1CN(c2oc(-c3cccs3)nc2C#N)CC(C)O1` (centres undefined) gave YopH PTP inh inactive, RmlCD inh mix 74.6 and RmlCD fluor art active.
CCCCn1c(-c2cccs2)nc2nc3ccccc3nc21 was read as YopH PTP inh inactive and RmlCD inh mix inactive.
`C=CCn1c(=O)c(C#N)cc2c(=O)n3ccccc3nc21` gave YopH PTP inh inactive, RmlCD inh mix 58 and RmlCD fluor art active.
Screening Nc1c(S(=O)(=O)c2cccs2)c2nc3ccccc3nc2n1CC1CCCO1 (centres undefined) returned YopH PTP inh inactive, RmlCD inh mix 53 and RmlCD fluor art active.
`COc1ccc(-c2nnc(N(C)C(=O)c3ccno3)s2)cc1` gave YopH PTP inh inactive and RmlCD inh mix inactive.
For COCCCNCCCCSc1ccc(Cl)cc1 the results were YopH PTP inh inactive.
COc1cc(OC)c(/C=N/n2c(C)nnc2C)c(OC)c1 was read as YopH PTP inh inactive.
`CCOC(=O)CNc1c(-c2ccc(Cl)cc2)nc2cnccn12` gave YopH PTP inh inactive.
`CCN(CC)S(=O)(=O)c1ccc(OC(C)C)c(NC(=O)c2c3c(nc4ccccc24)CCN(Cc2ccccc2)C3)c1` gave YopH PTP inh inactive.
`Cc1ccc(N(C)S(=O)(=O)c2cccc(C(=O)Oc3ccc4c(C)cc(=O)oc4c3)c2)cc1` gave YopH PTP inh inactive.
For CCOC(=O)/C(=C\c1cn(C)c2ccccc12)[N+](=O)[O-] the results were YopH PTP inh inactive.
Screening N#Cc1nc(-c2ccc(OCc3ccccc3)cc2)oc1N1CCC(C(N)=O)CC1 returned YopH PTP inh inactive.
For COCCCn1c(N)c(C(=O)OCCOC)c2nc3ccccc3nc21 the results were YopH PTP inh 51 and RmlCD inh mix inactive.
For CCO[C@@H]1OC(C(=O)N2CCOCC2)=C[C@H](c2coc3ccccc3c2=O)[C@H]1CCCO the results were RmlCD inh mix inactive.
For N#Cc1c(-c2ccco2)cc(-c2ccccn2)nc1N the results were YopH PTP inh inactive, RmlCD inh mix 46 and RmlCD fluor art active.
Cc1ccc(-n2c(=O)c(C#N)cc3c(=O)n4cccc(C)c4nc32)cc1 was read as YopH PTP inh inactive and RmlCD inh mix inactive.
